Assay outcomes: PubChem, several laboratories
PP1 counter – PP1-alpha phosphatase inhibitors, primary screen, counter-screen for PP5 inhibitor project, biochemical, fluorescence, OMFP substrate, single point; Serine/threonine-protein phosphatase PP1-alpha catalytic subunit (Homo sapiens), P62136; purified PP1alpha; inhibition, % at 6.7 µM; hit rate 0.9% among 320,000; AID 2235, 2010;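 active = inhibition above the mean inhibition of all tested compounds plus 3 SD, computed separately for each screening campaign, cut at about 15% in these data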
PP5 primary – PP5 phosphatase inhibitors, primary screen, biochemical, fluorescence; purified PP5c, OMFP substrate fluorescence; Serine/threonine-protein phosphatase 5 (Homo sapiens), P53041; inhibition, % at 6.7 µM; hit rate 0.18% among 320,000;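 active = inhibition above the campaign's mean inhibition across all tested compounds plus 3 SD, cut at about 9.5% in these data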
CSC inhib – cancer stem cell viability inhibitors, primary screen, luminescence; AID 2717, 2010; cancer stem cell-like cells viability; inhibition, % at 7.5 µM; hit rate 1.1% among 300,000; in the data active = inhibition above about 75%; inconclusive = no clear call, values can overlap the other calls; tested in HMLE shEcad cells
Calb FLC – C. albicans growth inhibition with fluconazole, primary screen, CaCi-2 strain, Alamar Blue fluorescence | C. albicans CaCi-2 (fluconazole-resistant clinical isolate) + fluconazole, 48 h | growth inhibition, % (no concentration beside the values) | hit rate 0.57% among 300,000 | AID 1979, 2009;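 active = growth inhibition above about 58% in most replicates, limit read from the data, passing the limit was not always enough; inconclusive = exactly half the replicates above a set limit; inactive = most replicates below a set limit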;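 note: all wells also contain fluconazole at 8 µg/ml as a sub-toxic cotreatment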
Beta apoptosis – inhibitors of cytokine-induced beta cell apoptosis, primary screen, luminescence | INS-1E cytokine-induced death, ATP luminescence, 48 h; percent of positive-control rescue, neutral wells zero | protection from apoptosis, % (concentration not given with the values) | hit rate 0.8% among 300,000;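 active = Every replicate reaches about 75%, or at least half do and their mean reaches it too, limit read from the data; inconclusive = At least half of replicates reach the limit but their mean does not; inactive = Under half of replicates reach the limit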;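 note: higher means more ATP so stronger rescue from cytokine killing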
Mdm2 MdmX PPI – inhibitors of human Mdm2-MdmX association, primary screen, cell-based, luminescence, split luciferase, SaOS-2, uHTS; Protein Mdm4 (Homo sapiens) + E3 ubiquitin-protein ligase Mdm2 (Homo sapiens), …; hit rate 3% among 330,000; inhibition, % at 8 µM; AID 485346, 2010; SaOS-2 split-luciferase Mdm2/MdmX complementation;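 active = inhibition of at least 50% at 8 µM in the primary screen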
PP1 confirm – PP1 phosphatase inhibitors, confirmation, biochemical, fluorescence, OMFP substrate, triplicate. shares compounds with PP1 counter. purified PP1alpha. inhibition, % at 6.7 µM. hit rate 52% among 1,900;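 active = mean PP1 inhibition above a set limit taken from the earlier primary screen, cut at about 15% in these data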
PP5 counter – PP5 phosphatase inhibition by PP1 hits, confirmation, counter-screen for PP1 inhibitor project, biochemical, fluorescence, triplicate; AID 2360, 2010; inhibition, % at 6.7 µM; purified PP5c, OMFP fluorescence; hit rate 4% among 1,900; shares compounds with PP1 counter;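 active = mean PP5 inhibition over triplicate wells above about 9.5% taken from the earlier PP1 screen, limit read from the data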
Hits are given with their value; i = inactive; ? = inconclusive; nt = not tested or not shown. Shown are actives, neighbours in structure and some others; about 4.9% of the full set was active somewhere.

SMILES | PP1 counter | PP5 primary | CSC inhib | Calb FLC | Beta apoptosis | Mdm2 MdmX PPI | PP1 confirm | PP5 counter
O=C(CSc1nnc2c(n1)[nH]c1ccccc12)NCc1ccccc1F | 22.5 | i | i | i | i | i | i | i
O=C(Nc1ccc(S(=O)(=O)NC2=NCCCCC2)cc1)c1cc(F)c(F)cc1Cl | nt | nt | nt | nt | nt | i | nt | nt
CC(=O)NC(c1cccc([N+](=O)[O-])c1)c1c(OC(C)=O)ccc2ccccc12 (stereo not drawn) | i | i | nt | i | i | i | nt | nt
Cc1ccc(NC(=O)/C(=C\c2cccc([N+](=O)[O-])c2)NC(=O)c2cccs2)cc1 | 23.9 | i | i | i | nt | i | 17.6 | i
O=C(CC1CC2CCC1C2)Nc1nc(-c2ccccn2)cs1 (stereo not drawn) | 40 | i | i | 87 | i | i | 41 | i
Cc1ccc(C)c(S(=O)(=O)N2CCC(c3nc4c(nnn4Cc4ccc5c(c4)OCCO5)c(=O)[nH]3)CC2)c1 | 23.6 | i | i | i | nt | i | 21.8 | i
O=c1c2cc(Cl)ccc2nc(-c2ccccc2)n1O | i | i | i | i | i | i | nt | nt
C#CCn1c(=NC(=O)c2sc3ccccc3c2Cl)sc2cc(S(N)(=O)=O)ccc21 | 28 | i | i | i | i | nt | 34 | i
Cc1noc(/C=C/c2ccco2)c1S(=O)(=O)N1CCC(C(=O)N(C)Cc2ccccc2)CC1 | 18.7 | i | i | i | i | i | i | i
N#CC1=C2N=C(N)c3ccccc3N2C2=C(C(=O)CCC2)C1c1ccccc1F (stereo not drawn) | i | i | i | i | i | i | nt | nt
Cc1cccc(C(=O)NC(=S)NNC(=O)COc2ccc(Cl)cc2)c1 | nt | nt | nt | ? | nt | i | nt | nt
CCOC(=O)C(=CNc1cccnc1Oc1ccc(C)c2c1CCC2)C(=O)OCC | i | i | i | i | i | i | nt | nt
Cc1cc([N+](=O)[O-])c2c(c1C)C1C=CCC1C(c1ccccn1)N2 (stereo not drawn) | i | i | i | i | i | i | nt | nt
Cc1[nH]n2c(=O)cc(C(C)(C)C)nc2c1-c1ccccc1 | 23.6 | i | i | i | i | i | 18.4 | i
C/C=C(/C)C(=O)Nc1cccc(C2=NOC3(C2)C[C@H](C(N)=O)N(C(=O)c2ccccc2)C3)c1 (stereo partly drawn) | 42 | i | i | i | i | i | i | i
CCc1nnc(NS(=O)(=O)c2ccc(NC(=O)c3cccc([N+](=O)[O-])c3)cc2)s1 | i | i | i | i | i | i | nt | nt
CN(C)S(=O)(=O)n1cnc([C@@H]2[C@H]3C(=O)OC[C@@H]3C[C@@]23N=CN(Cc2ccccc2)C3=O)c1 | i | i | i | nt | i | i | nt | nt
COc1cc(Br)cc(/C=N/NC(=O)Cc2ccccc2)c1O | 18.9 | i | i | i | i | i | i | i
Cc1cc(C)c2nc(N3C(=O)C(O)=C(C(=O)c4ccco4)C3c3ccco3)sc2c1 (stereo not drawn) | 32 | i | i | i | i | i | 31 | i
CC(/C=C1\SC(=S)N(CCCC(=O)Nc2ccc(C(=O)O)cc2)C1=O)=C\c1ccccc1 | 19 | i | nt | i | i | i | i | i
COc1cc(Cl)ccc1OCc1cc(C(=O)N(C)CCc2cnn(C)c2)no1 | i | i | i | i | i | i | nt | nt
COc1ccccc1C(=O)COC(=O)c1cccc(S(=O)(=O)N2CCCC2)c1 | i | i | i | i | nt | i | nt | nt
CCOC(=O)Cn1ccc(NC(=O)COc2ccc(F)cc2F)n1 | i | i | i | i | i | i | nt | nt
CC1=NN(c2nc(-c3ccccc3)cs2)C(=O)C1 | 20 | i | nt | i | i | i | i | 10
COc1ccc(-c2c(C(F)(F)F)[nH]n3c(=O)cc(-c4ccccc4)nc23)cc1 | 24.5 | i | 91.8 | i | i | i | 41.9 | i
SMILES | PP1 counter | PP5 primary | CSC inhib | Calb FLC | Beta apoptosis | Mdm2 MdmX PPI | PP1 confirm | PP5 counter
N#CC1=C2Sc3ccccc3N2CCCC1=O | 56 | i | i | i | i | i | i | i
CC1CCC(C(C)C)C(OC(=O)COC(=O)c2ccc(N)cc2)C1 (stereo not drawn) | i | i | ? | i | i | i | nt | nt
Cc1cccc(Nc2nnc(SCC(=O)c3ccc(Br)s3)s2)c1C | 21 | i | i | i | i | i | 21 | i
COCCCN=C1NN=C(c2cc(C)n(-c3ccccc3)c2C)CS1 | i | i | i | i | i | i | nt | nt
Cc1nc2c(ncn2-c2ccccc2)c(=O)n1NC(=O)CN1CCN(C)CC1 | i | i | i | i | i | i | nt | nt
CN(C)/C=C/c1onc(-c2c(Cl)cccc2Cl)c1C#N | 35.5 | i | i | i | i | i | i | i
CCCCCCCCC/C(=N\O)c1ccccn1 | 32 | i | i | ? | i | i | 28 | i
COc1ccc(C2=NN(C(=O)CCCC(=O)O)C(c3cn(-c4ccccc4)nc3-c3ccccc3)C2)cc1 (stereo not drawn) | 28.6 | i | i | i | i | i | 17.6 | i
Cc1ccc(-c2csc(NC(=O)C3=NN(c4ccccc4)C(=O)CC3)n2)cc1 | i | i | i | i | i | i | nt | nt
CCOc1cc(/C=N/N=C(N)N)ccc1OCc1ccc(Cl)cc1 | 18.7 | i | 105.6 | 104.7 | i | nt | i | i
CCCOc1ccc(C2C(C(=O)c3ccc(C)o3)=C(O)C(=O)N2Cc2ccco2)cc1 (stereo not drawn) | 27 | i | i | i | i | i | 39 | i
CC(=O)c1ccc(NS(=O)(=O)c2cc(-c3cnc(C4CC4)o3)ccc2C)cc1 | i | i | nt | i | nt | i | nt | nt
O=c1c(Cl)c(N/N=C/c2ccc(Cl)cc2)cnn1-c1ccccc1 | 29 | i | i | i | i | i | 21 | i
O=C(Nc1ccccc1)c1ccc(Cn2cc(C(F)(F)F)ccc2=O)cc1 | i | i | i | i | i | i | nt | nt
O=C(O)c1cc(-c2ccccc2)n(-c2ccccc2)n1 | 24 | i | nt | i | i | i | 28 | i
Cc1sc2nc(C3CC3)nc(SCC(=O)N3CCc4ccccc4C3)c2c1C | i | i | i | i | i | i | nt | nt
